# Only some compounds are listed: those with a hit (about 2.9% of all), similar ones and a draw of the others.
# GDH-TPI counter-1 = inhibits GDH-TPI coupling enzymes, artifact for Mtb FBA screen; GDH-TPI coupled enzyme counterscreen, NADH absorbance; inhibition, % at 4.8 µM; 360,000 tested, 1.2% active; in the data active = inhibition above about 30%;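 also: 0% = DMSO wells and 100% = wells lacking the enzyme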
# FBA Mtb inh = inhibitors of M. tuberculosis fructose-bisphosphate aldolase | inhibition, % at 1 µM | AID 588726 | 360,000 tested, 2.3% active | P9WQA3 | purified M. tuberculosis FBA, fluorescence read-out;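 also: 0% = vehicle and 100% = reference inhibitor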
# Target sequence (P9WQA3 whole entry, looked up): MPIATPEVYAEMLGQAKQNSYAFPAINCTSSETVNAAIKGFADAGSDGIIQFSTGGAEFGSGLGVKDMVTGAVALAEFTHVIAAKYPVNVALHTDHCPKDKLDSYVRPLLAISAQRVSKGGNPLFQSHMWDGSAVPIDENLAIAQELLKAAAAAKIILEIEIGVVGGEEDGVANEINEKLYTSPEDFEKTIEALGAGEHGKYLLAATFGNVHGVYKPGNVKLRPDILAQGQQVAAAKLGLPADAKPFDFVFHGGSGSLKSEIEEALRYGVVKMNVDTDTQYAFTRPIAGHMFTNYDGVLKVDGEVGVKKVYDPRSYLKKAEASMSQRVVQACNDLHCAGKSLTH
# Mtb BioA inh = blocks M. tuberculosis BioA enzyme activity | purified M. tuberculosis BioA enzyme, plate reader | AID 602481 | inhibition, % at 9.99 µM | 360,000 tested, 0.096% active; in the data active = inhibition above about 40%
# FadD28 FP inh = M. tuberculosis FadD28 bisubstrate binding inhibition. FadD28 bisubstrate probe binding, fluorescence polarization. inhibition, % at 12.5 µM. 360,000 tested, 0.22% active. AID 588549; in the data active = inhibition above about 8.5%, passing the limit was not always enough
# Mtb hypoxia rep = inhibitors of hypoxia-regulated fluorescent reporter in Mycobacterium tuberculosis. M. tuberculosis hypoxia-regulated fluorescent reporter, fluorescence. fluorescence inhibition, % (concentration not given with the values). AID 1159583. 300,000 tested, 0.1% active; in the data active = fluorescence inhibition mostly above about 23%, no sharp cut-off; inactive = mostly below about 17%
# Mtb FBA confirm = Mtb FBA inhibition, confirmed; AID 651616; purified M. tuberculosis FBA, fluorescence read-out; 5,600 tested, 78% active; inhibition, % at 1 µM; shares compounds with FBA Mtb inh;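 also: 0% = vehicle wells and 100% = reference inhibitor wells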
# GDH-TPI counter-2 = inhibits GDH-TPI coupling enzymes, flagging Mtb FBA hits; inhibition, % at 1 µM; AID 652141; shares compounds with FBA Mtb inh; 5,600 tested, 81% active; GDH-TPI coupled enzyme counterscreen, fluorescence; in the data active = inhibition above about 10%
# GDH-TPI dose = counter-screen for M. tuberculosis FBA inhibitors: GDH-TPI dose response; shares compounds with FBA Mtb inh; GDH-TPI coupled enzyme assay, fluorescence, artifact counterscreen; IC50, µM; 170 tested, 79% active; AID 652145; call rule not given here
# * hit, by the source's call; . = no result shown; + = active, no number; ! = not confirmed by another sample. Rule as the data show it, unless noted: active = inhibition above about 27%; inactive = the rest.
SMILES,GDH-TPI counter-1,FBA Mtb inh,Mtb BioA inh,FadD28 FP inh,Mtb hypoxia rep,Mtb FBA confirm,GDH-TPI counter-2,others
COc1cccc(-c2cnc3c(c2)C(=O)N([C@H](C)CO)C[C@H](C)[C@H](CN(C)S(=O)(=O)c2cccs2)O3)c1,.,.,3.2,.,.,.,.,
COc1cc(OC)cc(-c2c(-c3ccc(F)cc3)c3cc(-c4ccc5[nH]ccc5c4)ccc3n2C)c1,24.7,49.4*,-1.4,-2.5,9.5,-3.8,-4.6,
CCCC(=O)Nc1ccc2c(c1)nc1n2CCN(CCOC)C1,4.7,33.4*,0.6,-1.7,0.2,+,178.8*,
Cc1c(NC(=S)NN=Cc2ccccc2O)c(=O)n(-c2ccccc2)n1C,.,.,.,.,8.4,.,.,
CN1CCN(c2c(F)cc3c(=O)c(C(=O)O)cn4c3c2SCC4)CC1,15.4,28.1*,1.1,-0.4,.,+,+,
Cc1c(O)ccc2c(CC(=O)N[C@@H](Cc3ccc(O)cc3)C(=O)O)cc(=O)oc12,21.3,94.3*,-0.8,-2.6,-0.9,15.1,2.4,GDH-TPI dose=1.77*
COc1ccc2oc(C(F)(F)C(F)F)cc(=O)c2c1,13.6,42.9*,-3.8,-0.1,.,74.8*,52.4*,
CCOC(=O)CC(=O)CSc1nc2c(c(C)c1C#N)CCC2,3.4,30.8*,.,-2.6,.,82.3*,47.2*,
COC(=O)/C(=C\c1cc(OC)c(OC)c(OC)c1)c1nc2ccccc2[nH]1,15.4,0.5,.,-0.2,15.5,.,.,
CNC(=O)/C(C#N)=C/c1c(N2CCCCCC2)nc2c(C)cccn2c1=O,7.1,28.4*,2.4,0.5,5.1,+,184.1*,
CC(=O)Nc1ccc(NC(=O)c2c(-c3ccccc3Cl)noc2C)cc1,-6.7,-0.4,.,.,16.5,.,.,
O=S(=O)(Nc1ccc(-c2cn3c(n2)SCC3)cc1)c1cccs1,12.4,0.3,.,2.5,-4.3,.,.,
COC(=O)c1sc(NC(=O)/C=C/c2ccc(C)cc2)nc1C,-3.3,1.2,.,-3.0,.,.,.,
Cc1ccc(C2NC(=O)c3ccccc3N2)c(C)c1 (stereo not given),6.0,61.8*,.,-2.0,.,79.8*,60.8*,
CCOC(=O)c1sc(NC(=O)C2CCCCC2)nc1C,-3.2,0.6,.,-0.4,1.9,.,.,
CCCc1c(C(=O)NN=Cc2ccc(OCc3ccccc3)c(OC)c2)nnn1-c1nonc1N,.,.,.,.,-0.5,.,.,
CCOC(=O)CCc1c(C)c2ccc(OC3CCCCC3=O)cc2oc1=O (stereo not given),4.7,109.5*,2.6,-0.7,11.7,150.9*,132.2*,
Cc1cc(C)c(OCCCNC2CCCC2)c(Br)c1,6.5,67.1*,-0.2,-0.5,17.0,+,+,
Cc1noc(C)c1S(=O)(=O)Nc1ccc2c(c1)C(=O)N([C@@H](C)CO)C[C@H](C)[C@@H](CN(C)Cc1ccncc1)O2,.,.,-3.1,.,.,.,.,
CCOC(=O)NN=C1CC(C)S(=O)(=O)c2ccc(Cl)cc21 (stereo not given),.,.,.,.,-3.3,.,.,
CC(C)NC(=O)NC(=O)COC(=O)C1CCCN1C(=O)c1cccs1 (stereo not given),9.4,6.0,0.1,-2.4,13.5,.,.,
Cc1cc(=O)oc2cc(NC(=O)c3ccccc3OC(F)F)ccc12,17.1,53.5*,.,-0.6,9.7,69.6*,48.6*,
C[C@H]1CN([C@@H](C)CO)S(=O)(=O)c2ccc(-c3cccnc3)cc2O[C@H]1CN(C)C(=O)CN(C)C,.,.,-2.9,.,.,.,.,
Cc1nc2ccc(NC(=O)c3cccs3)cc2s1,2.4,-0.4,1.1,-4.6,1.2,.,.,
Cc1ccc(CN2CCSc3ccc(C(=O)NCc4ccccn4)cc32)cc1,15.6,65.6*,3.4,-1.2,5.2,96.8*,66.6*,
SMILES,GDH-TPI counter-1,FBA Mtb inh,Mtb BioA inh,FadD28 FP inh,Mtb hypoxia rep,Mtb FBA confirm,GDH-TPI counter-2,others
Cc1cccc(Cn2c(-c3ccc[nH]c3=O)nc3ccccc32)c1,12.4,100.9*,-0.3,-0.6,0.1,+,+,
C=CCOC(=O)COc1ccc2c(C)c(C)c(=O)oc2c1,22.5,68.0*,.,-0.8,-1.5,24.8,27.9*,
CCOC(=O)c1[nH]c2ccc(OC)cc2c1C(SCC(=O)O)c1ccc(C(F)(F)F)cc1 (stereo not given),-0.6,55.0*,1.9,.,14.4,131.6*,84.7*,
Cc1ccc2c(C)cc[n+](CCCS(=O)(=O)[O-])c2c1,12.6,43.5*,-4.5,-1.0,5.9,13.1,5.0,GDH-TPI dose=>10
COc1ccc(OC)c(C=NNC(=O)c2cccc3ccccc23)c1,.,.,.,.,9.5,.,.,
COCC(=O)Nc1ccc2c(c1)[C@H]1C[C@H](CC(=O)N[C@H](C)c3ccccc3)O[C@H](CO)[C@H]1O2,.,.,-3.7,.,.,.,.,
CCOC(=O)COc1ccccc1C1Nc2ccccc2C(=O)N1c1cccc(Cl)c1 (stereo not given),6.1,36.4*,.,-4.1,-11.4,+,+,
NC(=NOC(=O)c1ccccc1Cl)c1nonc1N,.,.,.,.,8.6,.,.,
CCOC(=O)COc1c(OC)cc(Cl)cc1C1Nc2ccccc2C(=O)N1c1ccc(F)cc1 (stereo not given),8.7,33.2*,-1.3,0.7,5.9,24.1,12.2*,
C[C@H](CO)N1C[C@H](C)[C@H](CN(C)S(=O)(=O)c2ccccc2)Oc2ccc(NS(=O)(=O)c3cn(C)cn3)cc2C1=O,.,.,3.9,.,.,.,.,
CCCCCCSc1cc(-c2nc3ccc(C)cn3c2NCc2ccccc2)ccc1OC,10.9,28.5*,-1.7,-0.9,4.2,188.5*,135.6*,
CCCn1c(=NC(=O)c2ccncc2)c(C#N)cc2c(=O)n3cccc(C)c3nc21,0.0,7.0,.,-3.0,7.9,.,.,
Cn1c(=O)[nH]c(=O)c2c1nc(NN=Cc1ccncc1)n2Cc1ccc(Cl)cc1,.,.,.,.,16.8,.,.,
N#C[C@@H]1[C@H](c2ccc(-c3ccccc3F)cc2)[C@H](CO)N1C(=O)c1ccccn1,.,.,-2.1,.,.,.,.,
CC(C)NC(=O)Nc1cccc2c1O[C@H](CN(C)Cc1ccc(-c3ccccc3)cc1)[C@@H](C)CN([C@H](C)CO)C2=O,.,.,-1.2,.,.,.,.,
COc1ccc2[nH]c3c(=O)n(Cc4ccncc4)cnc3c2c1,0.0,100.9*,.,-4.6,5.4,19.7,4.8,GDH-TPI dose=1.87*
CCN(CC)S(=O)(=O)c1ccc(-c2cn3cc(Cl)ccc3n2)cc1,13.0,31.5*,-0.2,-4.5,.,.,+,
COCc1cc(C)nc2sc(C(=O)Nc3nccs3)c(N)c12,25.5,2.7,0.2,-0.8,4.1,.,.,
COc1ccc(NC(=O)Nc2ccc3c(c2)C(=O)N([C@@H](C)CO)C[C@H](C)[C@H](CN(C)S(=O)(=O)c2ccc(F)cc2)O3)cc1,.,.,4.1,.,.,.,.,
Clc1ccc(-c2cn3cc(Cl)ccc3n2)cc1,-2.9,6.3,.,-4.9,14.2,.,.,
Cn1cccc1CC(=O)NN=Cc1cc([N+](=O)[O-])ccc1Cl,.,.,.,.,4.9,.,.,
CNc1cncc(-c2cc(OC)c(OC)c(OC)c2)n1,23.4,96.2*,-1.5,0.9,.,+,+,
COC(=O)C[C@@H]1CC[C@H]2[C@@H](COC[C@H](O)CN2S(=O)(=O)c2ccc(F)cc2)O1,.,.,-0.5,.,.,.,.,
